Results published in PMC7862700, “An all-to-all approach to the identification of sequence-specific readers for epigenetic DNA modifications on cytosine”.

Tests used:
Experiment in all cases: DAPPL (digital affinity profiling via proximity ligation, sequencing); 10 mM Tris-HCl pH 7.5, 50 mM NaCl, 1 mM DTT, 4% glycerol, room temperature, 30 min; GST-TFs on glutathione beads, 16-mer random dsDNA library, 0.1% formaldehyde crosslink after washing; high values mean tight binding
Details in all cases: protein: recombinant; tags: N-terminal GST; dsDNA, one strand shown
ERF = biological target: T1, ERF (Homo sapiens, UniProt P50548 1-548)
T1 sequence: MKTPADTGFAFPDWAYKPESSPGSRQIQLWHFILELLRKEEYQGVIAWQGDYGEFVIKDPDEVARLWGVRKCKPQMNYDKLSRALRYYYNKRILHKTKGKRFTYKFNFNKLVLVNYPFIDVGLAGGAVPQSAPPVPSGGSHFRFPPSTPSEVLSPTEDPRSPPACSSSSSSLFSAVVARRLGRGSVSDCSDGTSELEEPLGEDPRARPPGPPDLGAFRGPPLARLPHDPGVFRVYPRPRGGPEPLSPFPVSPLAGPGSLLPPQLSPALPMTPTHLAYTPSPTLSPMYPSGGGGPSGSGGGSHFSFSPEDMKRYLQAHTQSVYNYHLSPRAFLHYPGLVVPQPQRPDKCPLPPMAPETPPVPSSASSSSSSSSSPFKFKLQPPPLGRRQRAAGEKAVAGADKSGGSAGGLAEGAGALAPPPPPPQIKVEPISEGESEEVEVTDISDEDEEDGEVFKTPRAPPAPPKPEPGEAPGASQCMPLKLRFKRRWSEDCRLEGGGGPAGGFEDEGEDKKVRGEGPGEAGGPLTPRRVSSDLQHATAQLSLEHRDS
Procedure, shortened: (§1)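 Yeast served to express human transcription factors as GST fusions, which were then captured on glutathione beads and labelled with DNA barcodes. Pooled with a tag-only sample, they were incubated with 200 nmole of a 16-mer random double-stranded DNA library for 30 min at room temperature in Tris/NaCl/DTT/glycerol buffer, washed, crosslinked with 0.1% formaldehyde, ligated by proximity, amplified by PCR and sequenced. Dividing each hexamer's read frequency for a factor by its frequency for the tag-only sample gives the binding signal.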

ETV3L = biological target: T2, ETV3L (Homo sapiens, UniProt Q6ZN32 1-361)
T2 sequence: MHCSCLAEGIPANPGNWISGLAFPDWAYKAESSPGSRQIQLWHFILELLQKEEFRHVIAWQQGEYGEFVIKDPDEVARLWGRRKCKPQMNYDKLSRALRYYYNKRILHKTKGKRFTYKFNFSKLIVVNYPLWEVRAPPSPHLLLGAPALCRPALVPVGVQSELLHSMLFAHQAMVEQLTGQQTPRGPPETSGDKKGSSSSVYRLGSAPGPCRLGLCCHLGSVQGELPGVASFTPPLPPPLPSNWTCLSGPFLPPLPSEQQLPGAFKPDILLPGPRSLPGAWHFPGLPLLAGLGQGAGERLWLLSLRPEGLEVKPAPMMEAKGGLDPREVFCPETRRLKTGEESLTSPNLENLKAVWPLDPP
Procedure, shortened: as §1

ETS2 = biological target: T3, ETS2 (Homo sapiens, UniProt P15036 1-469)
T3 sequence: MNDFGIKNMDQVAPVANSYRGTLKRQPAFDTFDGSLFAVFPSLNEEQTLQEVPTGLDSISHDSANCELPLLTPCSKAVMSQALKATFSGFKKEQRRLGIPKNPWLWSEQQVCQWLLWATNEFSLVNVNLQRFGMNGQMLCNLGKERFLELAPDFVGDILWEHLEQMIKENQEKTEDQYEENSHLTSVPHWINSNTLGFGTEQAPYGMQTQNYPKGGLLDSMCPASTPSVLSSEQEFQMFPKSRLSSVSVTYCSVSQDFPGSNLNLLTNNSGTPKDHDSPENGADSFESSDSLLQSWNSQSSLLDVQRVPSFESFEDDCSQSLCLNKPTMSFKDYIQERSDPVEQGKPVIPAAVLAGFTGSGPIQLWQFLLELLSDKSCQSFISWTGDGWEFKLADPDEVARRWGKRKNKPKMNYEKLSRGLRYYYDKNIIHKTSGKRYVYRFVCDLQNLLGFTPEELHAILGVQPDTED
Procedure, shortened: as §1

SPDEF = biological target: T4, SPDEF (Homo sapiens, UniProt O95238 1-335)
T4 sequence: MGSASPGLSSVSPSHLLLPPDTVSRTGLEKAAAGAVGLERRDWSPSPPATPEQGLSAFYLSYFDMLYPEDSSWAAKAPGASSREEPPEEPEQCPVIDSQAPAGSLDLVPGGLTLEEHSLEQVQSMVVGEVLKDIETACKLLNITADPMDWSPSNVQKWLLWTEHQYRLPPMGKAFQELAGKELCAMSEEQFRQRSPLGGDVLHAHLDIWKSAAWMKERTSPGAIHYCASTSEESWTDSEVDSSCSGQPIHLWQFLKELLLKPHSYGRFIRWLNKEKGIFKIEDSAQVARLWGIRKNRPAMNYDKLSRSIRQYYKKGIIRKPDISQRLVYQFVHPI
Procedure, shortened: as §1

ETV7 = biological target: T5, ETV7 (Homo sapiens, UniProt Q9Y603 1-341)
T5 sequence: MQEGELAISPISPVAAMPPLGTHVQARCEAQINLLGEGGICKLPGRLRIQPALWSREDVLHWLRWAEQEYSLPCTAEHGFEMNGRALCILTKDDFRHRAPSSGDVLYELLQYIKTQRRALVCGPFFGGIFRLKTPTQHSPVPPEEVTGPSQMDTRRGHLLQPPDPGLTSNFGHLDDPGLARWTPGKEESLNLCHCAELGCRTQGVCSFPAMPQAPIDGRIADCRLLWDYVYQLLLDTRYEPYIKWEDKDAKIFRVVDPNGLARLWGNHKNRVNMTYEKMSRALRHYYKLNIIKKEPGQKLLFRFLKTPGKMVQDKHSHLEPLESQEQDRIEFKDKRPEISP
Procedure, shortened: as §1

ELF5 = biological target: T6, ELF5 (Homo sapiens, UniProt Q9UKW6-2 1-255)
T6 sequence: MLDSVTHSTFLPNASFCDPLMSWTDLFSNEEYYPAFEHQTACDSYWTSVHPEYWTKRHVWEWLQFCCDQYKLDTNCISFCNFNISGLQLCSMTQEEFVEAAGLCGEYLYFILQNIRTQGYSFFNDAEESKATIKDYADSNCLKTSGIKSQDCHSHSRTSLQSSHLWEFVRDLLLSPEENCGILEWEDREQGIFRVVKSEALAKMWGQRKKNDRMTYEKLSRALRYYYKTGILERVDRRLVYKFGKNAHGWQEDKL
Procedure, shortened: as §1

ETV3 = biological target: T7, ETV3 (Homo sapiens, UniProt P41162-2 1-143)
T7 sequence: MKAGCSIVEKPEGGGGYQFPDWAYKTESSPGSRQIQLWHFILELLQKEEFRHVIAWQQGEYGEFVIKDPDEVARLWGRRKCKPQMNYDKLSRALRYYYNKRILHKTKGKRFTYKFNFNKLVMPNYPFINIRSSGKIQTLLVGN
Procedure, shortened: as §1

ETV6 = ETV6 (Homo sapiens, UniProt P41212 1-452)
Chain of ETV6 (P41212 whole entry): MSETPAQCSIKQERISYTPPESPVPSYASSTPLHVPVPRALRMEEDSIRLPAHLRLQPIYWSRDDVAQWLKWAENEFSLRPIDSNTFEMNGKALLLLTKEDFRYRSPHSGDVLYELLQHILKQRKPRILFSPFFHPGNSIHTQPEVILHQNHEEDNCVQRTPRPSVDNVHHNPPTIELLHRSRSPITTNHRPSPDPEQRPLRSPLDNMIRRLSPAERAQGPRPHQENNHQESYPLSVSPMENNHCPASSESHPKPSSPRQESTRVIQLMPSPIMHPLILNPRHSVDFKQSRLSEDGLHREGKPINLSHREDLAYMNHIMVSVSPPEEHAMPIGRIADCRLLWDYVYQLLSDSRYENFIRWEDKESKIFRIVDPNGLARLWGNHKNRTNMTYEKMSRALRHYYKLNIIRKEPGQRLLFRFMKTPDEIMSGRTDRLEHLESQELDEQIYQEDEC
Procedure, shortened: as §1

Sequence | binding signal (ERF) | binding signal (ETV3L) | binding signal (ETS2) | binding signal (SPDEF) | binding signal (ETV7) | binding signal (ELF5) | binding signal (ETV3) | binding signal (ETV6)
CTAAGA | 1.08 fold enrichment (6-mer frequency, TF over GST control) | 1.21 fold enrichment (6-mer frequency, TF over GST control) | 1.17 fold enrichment (6-mer frequency, TF over GST control) | 1.15 fold enrichment (6-mer frequency, TF over GST control) | 1.25 fold enrichment (6-mer frequency, TF over GST control) | 1.2 fold enrichment (6-mer frequency, TF over GST control) | 1.17 fold enrichment (6-mer frequency, TF over GST control) | 1.23 fold enrichment (6-mer frequency, TF over GST control)
GTTTTT | 1.07 fold enrichment (6-mer frequency, TF over GST control) | 1.3 fold enrichment (6-mer frequency, TF over GST control) | 1.25 fold enrichment (6-mer frequency, TF over GST control) | 1.23 fold enrichment (6-mer frequency, TF over GST control) | 1.2 fold enrichment (6-mer frequency, TF over GST control) | 1.36 fold enrichment (6-mer frequency, TF over GST control) | 1.34 fold enrichment (6-mer frequency, TF over GST control) | 1.21 fold enrichment (6-mer frequency, TF over GST control)
CCTCCA | 1.34 fold enrichment (6-mer frequency, TF over GST control) | 1.24 fold enrichment (6-mer frequency, TF over GST control) | 1.31 fold enrichment (6-mer frequency, TF over GST control) | 1.34 fold enrichment (6-mer frequency, TF over GST control) | 1.36 fold enrichment (6-mer frequency, TF over GST control) | 1.42 fold enrichment (6-mer frequency, TF over GST control) | 1.24 fold enrichment (6-mer frequency, TF over GST control) | 1.29 fold enrichment (6-mer frequency, TF over GST control)
TTACCC | 1.35 fold enrichment (6-mer frequency, TF over GST control) | 1.26 fold enrichment (6-mer frequency, TF over GST control) | 1.42 fold enrichment (6-mer frequency, TF over GST control) | 1.33 fold enrichment (6-mer frequency, TF over GST control) | 1.41 fold enrichment (6-mer frequency, TF over GST control) | 1.43 fold enrichment (6-mer frequency, TF over GST control) | 1.35 fold enrichment (6-mer frequency, TF over GST control) | 1.29 fold enrichment (6-mer frequency, TF over GST control)
CCTATG | 1.11 fold enrichment (6-mer frequency, TF over GST control) | 1.21 fold enrichment (6-mer frequency, TF over GST control) | 1.19 fold enrichment (6-mer frequency, TF over GST control) | 1.25 fold enrichment (6-mer frequency, TF over GST control) | 1.27 fold enrichment (6-mer frequency, TF over GST control) | 1.16 fold enrichment (6-mer frequency, TF over GST control) | 1.29 fold enrichment (6-mer frequency, TF over GST control) | 1.17 fold enrichment (6-mer frequency, TF over GST control)
ATTTTT | 1.21 fold enrichment (6-mer frequency, TF over GST control) | 1.2 fold enrichment (6-mer frequency, TF over GST control) | 1.1 fold enrichment (6-mer frequency, TF over GST control) | 1.15 fold enrichment (6-mer frequency, TF over GST control) | 1.19 fold enrichment (6-mer frequency, TF over GST control) | 1.16 fold enrichment (6-mer frequency, TF over GST control) | 1.17 fold enrichment (6-mer frequency, TF over GST control) | 1.17 fold enrichment (6-mer frequency, TF over GST control)
TATATC | 1.61 fold enrichment (6-mer frequency, TF over GST control) | 1.56 fold enrichment (6-mer frequency, TF over GST control) | 1.64 fold enrichment (6-mer frequency, TF over GST control) | 2.19 fold enrichment (6-mer frequency, TF over GST control) | 1.48 fold enrichment (6-mer frequency, TF over GST control) | 1.66 fold enrichment (6-mer frequency, TF over GST control) | 1.68 fold enrichment (6-mer frequency, TF over GST control) | 1.5 fold enrichment (6-mer frequency, TF over GST control)
CCCCAT | 1.16 fold enrichment (6-mer frequency, TF over GST control) | 1.29 fold enrichment (6-mer frequency, TF over GST control) | 1.32 fold enrichment (6-mer frequency, TF over GST control) | 1.3 fold enrichment (6-mer frequency, TF over GST control) | 1.19 fold enrichment (6-mer frequency, TF over GST control) | 1.39 fold enrichment (6-mer frequency, TF over GST control) | 1.31 fold enrichment (6-mer frequency, TF over GST control) | 1.25 fold enrichment (6-mer frequency, TF over GST control)
ATTTAT | 1.51 fold enrichment (6-mer frequency, TF over GST control) | 1.54 fold enrichment (6-mer frequency, TF over GST control) | 1.47 fold enrichment (6-mer frequency, TF over GST control) | 1.4 fold enrichment (6-mer frequency, TF over GST control) | 1.48 fold enrichment (6-mer frequency, TF over GST control) | 1.39 fold enrichment (6-mer frequency, TF over GST control) | 1.41 fold enrichment (6-mer frequency, TF over GST control) | 1.4 fold enrichment (6-mer frequency, TF over GST control)
TTCTTT | 1.08 fold enrichment (6-mer frequency, TF over GST control) | 1.27 fold enrichment (6-mer frequency, TF over GST control) | 1.32 fold enrichment (6-mer frequency, TF over GST control) | 1.08 fold enrichment (6-mer frequency, TF over GST control) | 1.24 fold enrichment (6-mer frequency, TF over GST control) | 1.13 fold enrichment (6-mer frequency, TF over GST control) | 1.2 fold enrichment (6-mer frequency, TF over GST control) | 1.14 fold enrichment (6-mer frequency, TF over GST control)
TCCGAA | 1.36 fold enrichment (6-mer frequency, TF over GST control) | 1.32 fold enrichment (6-mer frequency, TF over GST control) | 1.23 fold enrichment (6-mer frequency, TF over GST control) | 1.29 fold enrichment (6-mer frequency, TF over GST control) | 1.25 fold enrichment (6-mer frequency, TF over GST control) | 1.25 fold enrichment (6-mer frequency, TF over GST control) | 1.15 fold enrichment (6-mer frequency, TF over GST control) | 1.37 fold enrichment (6-mer frequency, TF over GST control)
TTCTAG | 1.33 fold enrichment (6-mer frequency, TF over GST control) | 1.3 fold enrichment (6-mer frequency, TF over GST control) | 1.34 fold enrichment (6-mer frequency, TF over GST control) | 1.17 fold enrichment (6-mer frequency, TF over GST control) | 1.45 fold enrichment (6-mer frequency, TF over GST control) | 1.2 fold enrichment (6-mer frequency, TF over GST control) | 1.19 fold enrichment (6-mer frequency, TF over GST control) | 1.16 fold enrichment (6-mer frequency, TF over GST control)
GATGTT | 1.24 fold enrichment (6-mer frequency, TF over GST control) | 1.31 fold enrichment (6-mer frequency, TF over GST control) | 1.24 fold enrichment (6-mer frequency, TF over GST control) | 1.51 fold enrichment (6-mer frequency, TF over GST control) | 1.21 fold enrichment (6-mer frequency, TF over GST control) | 1.32 fold enrichment (6-mer frequency, TF over GST control) | 1.34 fold enrichment (6-mer frequency, TF over GST control) | 1.3 fold enrichment (6-mer frequency, TF over GST control)
AAGTTC | 1.31 fold enrichment (6-mer frequency, TF over GST control) | 1.5 fold enrichment (6-mer frequency, TF over GST control) | 1.55 fold enrichment (6-mer frequency, TF over GST control) | 1.54 fold enrichment (6-mer frequency, TF over GST control) | 1.4 fold enrichment (6-mer frequency, TF over GST control) | 1.57 fold enrichment (6-mer frequency, TF over GST control) | 1.48 fold enrichment (6-mer frequency, TF over GST control) | 1.52 fold enrichment (6-mer frequency, TF over GST control)
CTCTAT | 1.22 fold enrichment (6-mer frequency, TF over GST control) | 1.14 fold enrichment (6-mer frequency, TF over GST control) | 1.16 fold enrichment (6-mer frequency, TF over GST control) | 1.16 fold enrichment (6-mer frequency, TF over GST control) | 1.18 fold enrichment (6-mer frequency, TF over GST control) | 1.14 fold enrichment (6-mer frequency, TF over GST control) | 1.08 fold enrichment (6-mer frequency, TF over GST control) | 1.06 fold enrichment (6-mer frequency, TF over GST control)
